What is called inhibition is the change of the read-out against control, counted positive when it falls.

Assay [1] concerns the target T1, Aurora kinase A (Homo sapiens) (UniProt O14965).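 Note: values are mean percent inhibition.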
T1 sequence (whole entry): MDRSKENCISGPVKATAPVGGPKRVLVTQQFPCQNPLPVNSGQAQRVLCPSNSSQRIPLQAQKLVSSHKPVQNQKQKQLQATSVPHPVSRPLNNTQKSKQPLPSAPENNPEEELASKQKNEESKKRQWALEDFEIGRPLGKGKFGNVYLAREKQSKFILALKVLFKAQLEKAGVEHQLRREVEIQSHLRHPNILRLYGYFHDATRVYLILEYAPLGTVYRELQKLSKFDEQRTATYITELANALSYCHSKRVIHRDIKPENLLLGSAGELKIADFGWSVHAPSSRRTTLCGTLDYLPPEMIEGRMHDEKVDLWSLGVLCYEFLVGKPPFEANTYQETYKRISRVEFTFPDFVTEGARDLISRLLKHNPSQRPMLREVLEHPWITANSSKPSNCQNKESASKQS
As to conditions: at 1 µM.

The target of assay [2] is Aurora kinase B (Homo sapiens) (UniProt Q96GD4). As to conditions: at 0.1 µM.
Assay [3] has the same target. The conditions noted are these: at 1 µM.
The target in assay [4] is T2, Aurora kinase C (Homo sapiens) (UniProt Q9UQB9).
T2 sequence (whole entry): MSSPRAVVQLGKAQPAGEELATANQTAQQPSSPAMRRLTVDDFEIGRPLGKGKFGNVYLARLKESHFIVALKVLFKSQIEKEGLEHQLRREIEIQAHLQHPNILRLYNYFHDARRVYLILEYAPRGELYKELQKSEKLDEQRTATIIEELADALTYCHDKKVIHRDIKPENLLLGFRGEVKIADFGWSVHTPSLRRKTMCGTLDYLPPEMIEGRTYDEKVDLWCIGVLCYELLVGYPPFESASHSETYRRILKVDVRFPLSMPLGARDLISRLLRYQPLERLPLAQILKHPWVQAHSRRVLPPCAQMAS
As to conditions: at 0.1 µM.

Assay [5] concerns the target T2, Aurora kinase C (Homo sapiens). The conditions noted are these: at 1 µM.
The target in assay [6] is Serine/threonine-protein kinase 10 (Homo sapiens) (UniProt O94804). The conditions noted are these: at 0.1 µM.
For assay [7] the target is unchanged. The conditions noted are these: at 1 µM.
Assay [8] has as its target T3, Mitogen-activated protein kinase kinase kinase kinase 2 (Homo sapiens) (UniProt Q12851).
T3 sequence (whole entry): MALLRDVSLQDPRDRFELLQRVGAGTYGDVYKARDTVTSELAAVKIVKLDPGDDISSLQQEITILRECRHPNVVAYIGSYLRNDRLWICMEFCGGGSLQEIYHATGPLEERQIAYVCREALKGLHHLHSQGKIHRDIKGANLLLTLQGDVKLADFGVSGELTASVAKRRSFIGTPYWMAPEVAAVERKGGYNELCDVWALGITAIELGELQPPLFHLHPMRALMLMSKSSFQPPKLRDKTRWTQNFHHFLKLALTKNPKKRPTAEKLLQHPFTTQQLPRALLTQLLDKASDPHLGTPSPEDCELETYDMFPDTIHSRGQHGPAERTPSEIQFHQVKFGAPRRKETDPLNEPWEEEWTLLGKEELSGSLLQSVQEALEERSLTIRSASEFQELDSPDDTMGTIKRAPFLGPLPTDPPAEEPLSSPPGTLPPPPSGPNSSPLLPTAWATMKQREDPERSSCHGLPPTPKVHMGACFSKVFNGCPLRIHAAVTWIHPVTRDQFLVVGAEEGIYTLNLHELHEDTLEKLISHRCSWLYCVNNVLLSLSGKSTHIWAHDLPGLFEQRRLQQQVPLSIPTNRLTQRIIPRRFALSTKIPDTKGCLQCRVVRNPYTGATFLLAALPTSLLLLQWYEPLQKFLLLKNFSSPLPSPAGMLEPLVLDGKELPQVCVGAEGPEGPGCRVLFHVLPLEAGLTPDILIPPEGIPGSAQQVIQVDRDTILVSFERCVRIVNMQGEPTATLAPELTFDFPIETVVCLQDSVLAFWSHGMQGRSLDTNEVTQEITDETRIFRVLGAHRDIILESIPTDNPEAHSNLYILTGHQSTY
The conditions noted are these: at 0.1 µM.

For assay [9], the target named is T3, Mitogen-activated protein kinase kinase kinase kinase 2 (Homo sapiens). The conditions noted are these: at 1 µM.
Assay [10] concerns the target Mitogen-activated protein kinase kinase kinase kinase 4 (Homo sapiens) (UniProt O95819). The conditions noted are these: at 0.1 µM.
The target is the same in assay [11]. The conditions noted are these: at 1 µM.
Assay [12] concerns the target Dual specificity mitogen-activated protein kinase kinase 1 (Homo sapiens) (UniProt Q02750). As to conditions: at 0.1 µM.
For assay [13] the target is unchanged. The conditions noted are these: at 1 µM.
Assay [14] concerns the target Misshapen-like kinase 1 (Homo sapiens) (UniProt Q8N4C8). As to conditions: at 0.1 µM.
Assay [15] shares this target. The conditions noted are these: at 1 µM.
For assay [16], the target named is T4, Serine/threonine-protein kinase 4 (Homo sapiens) (UniProt Q13043).
T4 sequence (whole entry): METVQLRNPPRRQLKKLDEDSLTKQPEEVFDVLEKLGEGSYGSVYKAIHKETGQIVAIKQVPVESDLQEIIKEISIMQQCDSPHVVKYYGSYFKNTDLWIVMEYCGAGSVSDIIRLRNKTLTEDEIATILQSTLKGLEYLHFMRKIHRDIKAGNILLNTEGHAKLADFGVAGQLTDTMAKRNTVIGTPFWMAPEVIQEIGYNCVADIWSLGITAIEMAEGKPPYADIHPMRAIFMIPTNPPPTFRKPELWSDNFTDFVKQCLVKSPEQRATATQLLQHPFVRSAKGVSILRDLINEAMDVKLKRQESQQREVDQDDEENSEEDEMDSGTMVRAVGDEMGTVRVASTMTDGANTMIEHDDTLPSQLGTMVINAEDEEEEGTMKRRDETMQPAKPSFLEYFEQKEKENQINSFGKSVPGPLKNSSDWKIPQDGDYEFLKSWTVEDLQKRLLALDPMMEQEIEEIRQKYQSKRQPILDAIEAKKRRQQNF
As to conditions: at 0.1 µM.

For assay [17], the target named is T4, Serine/threonine-protein kinase 4 (Homo sapiens). As to conditions: at 1 µM.
The target of assay [18] is T5, Serine/threonine-protein kinase 3 (Homo sapiens) (UniProt Q13188).
T5 sequence (whole entry): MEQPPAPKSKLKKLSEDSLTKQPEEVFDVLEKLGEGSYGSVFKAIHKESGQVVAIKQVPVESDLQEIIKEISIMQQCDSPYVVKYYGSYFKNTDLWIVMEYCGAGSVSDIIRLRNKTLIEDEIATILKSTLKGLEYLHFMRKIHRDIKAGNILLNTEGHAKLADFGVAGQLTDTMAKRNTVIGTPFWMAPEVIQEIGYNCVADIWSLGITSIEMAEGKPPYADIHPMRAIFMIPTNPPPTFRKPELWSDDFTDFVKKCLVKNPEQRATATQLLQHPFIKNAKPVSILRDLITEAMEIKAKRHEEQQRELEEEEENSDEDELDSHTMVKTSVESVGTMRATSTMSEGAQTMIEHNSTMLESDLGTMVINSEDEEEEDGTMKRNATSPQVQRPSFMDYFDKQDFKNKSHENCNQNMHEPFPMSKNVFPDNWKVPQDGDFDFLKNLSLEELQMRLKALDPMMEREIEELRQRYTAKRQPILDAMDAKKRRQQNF
As to conditions: at 0.1 µM.

The target in assay [19] is T5, Serine/threonine-protein kinase 3 (Homo sapiens). As to conditions: at 1 µM.
Assay [20] concerns the target Serine/threonine-protein kinase 26 (Homo sapiens) (UniProt Q9P289). As to conditions: at 0.1 µM.

Sequence of Aurora kinase B (Homo sapiens) (Q96GD4 whole entry): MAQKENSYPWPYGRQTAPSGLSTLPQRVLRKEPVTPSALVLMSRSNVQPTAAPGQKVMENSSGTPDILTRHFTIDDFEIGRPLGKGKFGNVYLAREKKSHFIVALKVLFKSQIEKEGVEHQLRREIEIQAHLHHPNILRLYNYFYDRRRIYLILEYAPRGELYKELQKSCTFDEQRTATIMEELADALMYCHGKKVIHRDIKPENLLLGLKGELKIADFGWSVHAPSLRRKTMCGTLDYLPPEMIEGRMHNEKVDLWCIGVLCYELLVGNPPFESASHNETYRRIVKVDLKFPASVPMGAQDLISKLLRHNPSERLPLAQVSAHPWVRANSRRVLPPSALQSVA
Sequence of Serine/threonine-protein kinase 10 (Homo sapiens) (O94804 whole entry, looked up): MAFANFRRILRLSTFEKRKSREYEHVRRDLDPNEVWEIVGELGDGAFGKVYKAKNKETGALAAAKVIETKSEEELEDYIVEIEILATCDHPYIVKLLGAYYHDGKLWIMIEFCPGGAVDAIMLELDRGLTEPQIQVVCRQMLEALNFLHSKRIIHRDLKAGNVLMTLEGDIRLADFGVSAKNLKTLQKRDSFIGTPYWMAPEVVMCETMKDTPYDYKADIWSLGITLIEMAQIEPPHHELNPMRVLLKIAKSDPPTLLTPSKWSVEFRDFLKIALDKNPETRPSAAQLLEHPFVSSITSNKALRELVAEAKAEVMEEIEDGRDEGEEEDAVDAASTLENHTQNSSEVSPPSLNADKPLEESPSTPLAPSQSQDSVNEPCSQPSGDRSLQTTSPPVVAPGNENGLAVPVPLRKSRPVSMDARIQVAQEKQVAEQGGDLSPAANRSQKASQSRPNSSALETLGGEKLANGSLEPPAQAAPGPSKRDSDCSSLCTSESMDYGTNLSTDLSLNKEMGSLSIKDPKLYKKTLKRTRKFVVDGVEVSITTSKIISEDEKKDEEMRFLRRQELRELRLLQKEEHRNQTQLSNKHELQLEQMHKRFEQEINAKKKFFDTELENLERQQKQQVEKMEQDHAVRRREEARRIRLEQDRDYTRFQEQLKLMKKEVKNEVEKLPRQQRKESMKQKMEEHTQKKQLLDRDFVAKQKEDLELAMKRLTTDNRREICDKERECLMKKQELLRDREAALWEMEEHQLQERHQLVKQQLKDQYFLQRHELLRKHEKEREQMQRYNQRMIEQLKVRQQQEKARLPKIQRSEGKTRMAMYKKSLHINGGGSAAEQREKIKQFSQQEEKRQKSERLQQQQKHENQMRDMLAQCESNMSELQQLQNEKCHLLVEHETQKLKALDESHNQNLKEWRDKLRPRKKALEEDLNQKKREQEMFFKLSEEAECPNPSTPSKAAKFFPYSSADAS
Sequence of Mitogen-activated protein kinase kinase kinase kinase 4 (Homo sapiens) (O95819 2-1239 limits assumed): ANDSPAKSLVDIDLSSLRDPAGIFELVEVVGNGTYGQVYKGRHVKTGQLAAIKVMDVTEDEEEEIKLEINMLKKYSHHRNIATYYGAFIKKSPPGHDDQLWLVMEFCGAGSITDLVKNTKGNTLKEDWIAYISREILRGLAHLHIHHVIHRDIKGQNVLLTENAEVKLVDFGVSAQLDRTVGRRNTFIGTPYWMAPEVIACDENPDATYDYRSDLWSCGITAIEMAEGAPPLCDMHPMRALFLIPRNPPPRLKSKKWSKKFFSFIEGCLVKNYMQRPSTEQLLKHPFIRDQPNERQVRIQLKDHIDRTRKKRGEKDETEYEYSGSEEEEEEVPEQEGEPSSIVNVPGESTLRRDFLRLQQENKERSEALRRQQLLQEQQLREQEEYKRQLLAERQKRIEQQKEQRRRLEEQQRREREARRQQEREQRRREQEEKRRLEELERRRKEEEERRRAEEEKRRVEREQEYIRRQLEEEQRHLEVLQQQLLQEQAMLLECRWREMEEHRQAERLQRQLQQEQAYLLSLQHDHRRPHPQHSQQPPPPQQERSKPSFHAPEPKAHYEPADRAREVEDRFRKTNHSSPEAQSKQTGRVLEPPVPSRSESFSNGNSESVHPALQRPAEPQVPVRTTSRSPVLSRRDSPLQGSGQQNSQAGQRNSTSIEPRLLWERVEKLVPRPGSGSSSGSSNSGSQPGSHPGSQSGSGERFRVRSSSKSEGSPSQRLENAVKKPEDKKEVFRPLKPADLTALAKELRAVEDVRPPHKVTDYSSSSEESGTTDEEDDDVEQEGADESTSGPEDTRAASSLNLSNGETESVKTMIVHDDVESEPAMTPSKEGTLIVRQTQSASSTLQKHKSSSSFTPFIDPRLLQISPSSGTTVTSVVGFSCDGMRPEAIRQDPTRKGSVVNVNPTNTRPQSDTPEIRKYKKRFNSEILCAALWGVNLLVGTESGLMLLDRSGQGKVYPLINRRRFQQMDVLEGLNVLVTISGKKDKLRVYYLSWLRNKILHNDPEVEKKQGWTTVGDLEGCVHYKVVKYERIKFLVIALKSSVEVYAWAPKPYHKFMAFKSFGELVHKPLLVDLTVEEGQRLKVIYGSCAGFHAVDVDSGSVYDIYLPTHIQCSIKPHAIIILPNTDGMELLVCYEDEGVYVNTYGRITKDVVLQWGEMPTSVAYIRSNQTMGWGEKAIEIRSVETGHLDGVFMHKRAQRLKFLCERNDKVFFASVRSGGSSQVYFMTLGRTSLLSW
Sequence of Dual specificity mitogen-activated protein kinase kinase 1 (Homo sapiens) (Q02750 whole entry): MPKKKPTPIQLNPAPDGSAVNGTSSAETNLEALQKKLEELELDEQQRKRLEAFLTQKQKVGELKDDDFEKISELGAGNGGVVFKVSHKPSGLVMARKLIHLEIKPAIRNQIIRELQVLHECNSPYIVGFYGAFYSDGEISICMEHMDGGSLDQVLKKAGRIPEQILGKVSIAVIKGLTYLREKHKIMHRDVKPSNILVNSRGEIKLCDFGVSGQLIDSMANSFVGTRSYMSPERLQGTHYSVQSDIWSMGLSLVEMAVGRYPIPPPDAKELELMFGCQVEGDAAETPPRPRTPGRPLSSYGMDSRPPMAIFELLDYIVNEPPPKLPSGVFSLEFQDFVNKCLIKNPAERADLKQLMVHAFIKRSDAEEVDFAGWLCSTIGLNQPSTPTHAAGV
Sequence of Misshapen-like kinase 1 (Homo sapiens) (Q8N4C8 whole entry, looked up): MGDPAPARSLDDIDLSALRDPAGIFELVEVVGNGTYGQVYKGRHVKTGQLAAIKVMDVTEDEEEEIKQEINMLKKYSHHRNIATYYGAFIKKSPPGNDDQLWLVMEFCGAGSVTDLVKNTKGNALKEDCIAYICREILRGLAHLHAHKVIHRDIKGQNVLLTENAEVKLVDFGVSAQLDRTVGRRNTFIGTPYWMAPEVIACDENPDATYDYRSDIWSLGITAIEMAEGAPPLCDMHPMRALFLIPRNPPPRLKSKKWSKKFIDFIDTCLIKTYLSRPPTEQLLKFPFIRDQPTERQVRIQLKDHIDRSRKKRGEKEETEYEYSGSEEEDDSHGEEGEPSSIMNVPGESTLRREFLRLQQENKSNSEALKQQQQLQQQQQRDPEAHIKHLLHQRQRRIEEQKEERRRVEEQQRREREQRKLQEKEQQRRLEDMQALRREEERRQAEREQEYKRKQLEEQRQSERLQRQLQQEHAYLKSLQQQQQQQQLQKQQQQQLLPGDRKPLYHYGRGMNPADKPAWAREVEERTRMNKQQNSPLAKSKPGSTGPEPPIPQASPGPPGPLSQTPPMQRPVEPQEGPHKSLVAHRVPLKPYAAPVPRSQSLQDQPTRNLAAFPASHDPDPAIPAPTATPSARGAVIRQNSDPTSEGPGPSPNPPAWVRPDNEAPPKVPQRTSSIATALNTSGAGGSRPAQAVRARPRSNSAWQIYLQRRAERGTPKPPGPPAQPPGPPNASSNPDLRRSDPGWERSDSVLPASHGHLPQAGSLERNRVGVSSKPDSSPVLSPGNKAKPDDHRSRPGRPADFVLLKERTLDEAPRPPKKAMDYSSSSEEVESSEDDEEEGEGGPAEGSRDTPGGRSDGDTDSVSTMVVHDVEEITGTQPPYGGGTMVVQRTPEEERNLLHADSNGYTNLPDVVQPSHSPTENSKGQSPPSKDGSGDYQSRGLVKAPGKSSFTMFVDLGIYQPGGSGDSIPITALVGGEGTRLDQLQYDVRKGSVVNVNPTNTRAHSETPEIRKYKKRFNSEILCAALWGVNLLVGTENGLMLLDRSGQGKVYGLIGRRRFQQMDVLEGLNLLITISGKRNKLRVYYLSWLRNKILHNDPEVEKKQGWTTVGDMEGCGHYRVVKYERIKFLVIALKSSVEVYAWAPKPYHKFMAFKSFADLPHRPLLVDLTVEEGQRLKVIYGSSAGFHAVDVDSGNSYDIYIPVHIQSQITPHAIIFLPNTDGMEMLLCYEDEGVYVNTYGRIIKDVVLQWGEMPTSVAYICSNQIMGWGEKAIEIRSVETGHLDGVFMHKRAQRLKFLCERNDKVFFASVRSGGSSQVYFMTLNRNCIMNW
Sequence of Serine/threonine-protein kinase 26 (Homo sapiens) (Q9P289 2-416 limits assumed): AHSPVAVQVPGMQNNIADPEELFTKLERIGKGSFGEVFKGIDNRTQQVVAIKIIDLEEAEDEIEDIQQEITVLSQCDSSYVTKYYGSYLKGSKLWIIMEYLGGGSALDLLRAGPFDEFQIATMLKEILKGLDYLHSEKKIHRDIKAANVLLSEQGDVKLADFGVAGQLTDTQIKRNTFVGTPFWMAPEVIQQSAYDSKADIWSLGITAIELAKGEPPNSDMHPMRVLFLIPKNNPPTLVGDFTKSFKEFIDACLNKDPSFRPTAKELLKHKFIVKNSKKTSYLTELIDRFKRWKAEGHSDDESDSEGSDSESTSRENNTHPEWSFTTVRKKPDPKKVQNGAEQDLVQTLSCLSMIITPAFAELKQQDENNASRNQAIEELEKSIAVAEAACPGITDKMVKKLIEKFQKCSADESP

Consider `Oc1cccc(-c2nc(-c3ccccc3)[nH]c2-c2ccncc2)c1`, for which the inhibition in [1] was 4.61%; in assay [2], 3.38%; in [3], 8.4%; in [4] it was 2.05%; in [5], -2.07%; in assay [6] it was 4.37%. For the same molecule, the inhibition amounted to 16.6% in assay [7]; 0.57% in [8]; 4.27% in assay [9]; 4.05% in [10]; 11.6% in [11]; 5.08% in [12]. Besides, the inhibition in assay [13] was 4.94%; in assay [14], 5.57%; in assay [15], 8.96%; in assay [16], 5.39%; in assay [17] it was 8.96%; in assay [18], 5.44%. Also, the inhibition was 7.6% in [19] and 0.83% in [20].

For the molecule `Cc1ccc2c(c1)/C(=N/Nc1ccc(S(N)(=O)=O)cc1)C(=O)N2`, the inhibition turned out to be 27.8% in [1]; 1.05% in [2]; 7.36% in assay [3]; 1.16% in assay [4]; 23.6% in assay [5]; 0.32% in assay [6]. Moreover, the inhibition amounted to 3.53% in assay [7]; 1.01% in assay [8]; 4.98% in assay [9]; 27.3% in assay [10]; 72.3% in assay [11]; 0.13% in [12]. The inhibition amounted to 1.05% in [13]; 16.2% in assay [14]; 61.8% in [15]; 16.4% in assay [16]; 65.9% in [17]; 11% in assay [18]. Further, the inhibition in [19] is 55%; in assay [20], 0.66%.

As to `Cc1nc(-c2ccccc2)n2nc(NCCCN3CCOCC3)ncc12`, the inhibition in assay [1] was 5.63%; in [2], 1.82%; in assay [3], 8.37%; in assay [4], 1.43%; in [5] it was 12.1%; in assay [6], 4.62%. The inhibition in [7] was found to be 7.49%; in assay [8], 2.45%; in [9] it was 2.48%; in assay [10], 1.62%; in [11], 5.45%; in assay [12], 2.79%. In addition, the inhibition in [13] is 4.46%; in assay [14], 4.74%; in [15], 5.12%; in assay [16] it was 1.32%; in assay [17], 4%; in [18], 2.92%. Moreover, the inhibition in assay [19] was 4.68%.

For the molecule `CCS(=O)(=O)c1ccc(OC)c(Nc2ncc(-c3cccc(OC)c3)o2)c1`, the inhibition in [1] worked out at 34.5%; in [2] it was 2.15%; in assay [3], 5.4%; in [4], 1.61%; in assay [5], 14.6%; in [6], 4.31%. For the same molecule, the inhibition was 8.64% in [7]; 1.39% in assay [8]; 6.14% in assay [9]; 4.46% in assay [10]; 25.9% in assay [11]; 2.58% in assay [12]. The inhibition was determined as 3.57% in assay [13]; 5.68% in [14]; 16.8% in assay [15]; 6.63% in [16]; 10.6% in assay [17]; 6.69% in assay [18]. Besides, the inhibition in assay [19] is 7.22%; in assay [20] it was -1.42%.

For the molecule `c1ccc(Cc2nc3ccc(Nc4ncnc5ccccc45)cc3[nH]2)cc1`, the inhibition was 11.6% in [1]; 5.89% in assay [2]; 11% in assay [3]; 4.08% in assay [4]; 7.02% in assay [5]; 4.04% in [6]. The inhibition was determined as 8.14% in assay [7]; 0.75% in [8]; 6.22% in assay [9]; 4.28% in assay [10]; 10% in assay [11]; 2.72% in [12]. In addition, the inhibition in assay [13] came to 2.98%; in [14], 4.23%; in assay [15], 9.55%; in [16], 4.48%; in assay [17], 8.56%; in [18], 5.09%. For the same molecule, the figures for the inhibition in assay [19] and in [20] were 8.29% and -0.58%, respectively.

For `CC(C)c1ccc2c(c1)NC(=O)/C2=N/Nc1ccc(S(N)(=O)=O)cc1`, the inhibition is 8.05% in assay [1]; 1.3% in [2]; 7% in [3]; -4.39% in assay [4]; 6.7% in assay [5]; -0.47% in [6]. In addition, the inhibition in assay [7] turned out to be 2.14%; in assay [8], 2.41%; in assay [9] it was 2.01%; in [10], 12.8%; in assay [11], 62.3%; in assay [12], 0.83%. Moreover, the inhibition in assay [13] turned out to be 1.72%; in assay [14], 10.1%; in assay [15], 48.9%; in [16], 1.52%; in assay [17] it was 11.2%; in [18], 1.12%. Also, the inhibition in assay [19] was 9.13%; in [20], -0.9%.

Take `COC(=O)c1cncc(/C=C/c2c(C)cc(O)cc2C)c1`: the inhibition is 8.18% in assay [1]; 2.38% in assay [2]; 9.6% in assay [3]; 2.3% in [4]; -1.31% in assay [5]; 5.36% in assay [6]. For the same molecule, the inhibition in [7] came to 26.2%; in [8], 0.34%; in assay [9], 4.75%; in [10], 3.73%; in [11], 18.8%; in assay [12], 4.72%. Further, the inhibition in assay [13] came out at 4.21%; in assay [14], 5.24%; in [15], 14.9%; in assay [16], 7.04%; in assay [17] it was 9.84%; in assay [18], 7.02%. For the same molecule, the inhibition is 9.92% in assay [19] and -1.08% in [20].

Values taken from ChEMBL document CHEMBL1961873, “Compounds: GSK PKIS; Assays: Nanosyn kinase panel” (2012).
